# Rows were chosen to be rich in hits. Some 2.8% of all compounds tested hit in one or more screens of this group.
# PI4K2A inh = PI4K2A (human) kinase inhibition. activity change, negative = inhibition, % at 76.9 µM. AID 1346378. purified PI4K2A, ADP-Glo luminescence, 1 h; hits give low values. 420,000 tested, 0.13% active; in the data active = activity change below about -50%; inconclusive = mostly about -30% to -49%;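 also: -100% = wells without enzyme as full effect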
#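 PI4K2A activity was measured by ADP-Glo luminescence: enzyme (4 ug/mL stock) and phosphatidylinositol (1.2 mM stock) in Tris pH 7.5/MgCl2/EGTA/Triton X-100 buffer were reacted with ATP (300 microM stock) for one hour at ambient temperature.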
# POLI inh = DNA polymerase iota (human) inhibition; Q9UNA4; Pol iota fluorescent replication assay, 10 min; Potency, µM (top dose mostly 115 µM), for the others: top-dose activity, negative = inhibition, usual class: inhibitors; 390,000 tested, 1% active; also: potency is read from the fitted curve at half-maximal effect
#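 Fluorescent replication assay read twice, at 0 min and 10 min after adding 50 nM (final) substrate. Enzyme (10 nM) and compounds were first incubated 15 min at room temperature; enzyme-free buffer wells were negative controls.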
# POLH inh = blocks human DNA polymerase eta activity; recombinant Pol eta, fluorescent DNA replication assay; Potency, µM (titrated, usually from 114 µM), inactives show at the top dose activity change, negative = inhibition, hits mostly inhibitors; 390,000 tested, 1.2% active; AID 588591; also: potency is read from the fitted curve at half-maximal effect; % is scaled to controls: 0 for no effect and ±100 for the full control effect
#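 Fluorescent replication assay: 50 nM final substrate added after a 15 min room-temperature compound preincubation with 10 nM enzyme. Signal taken at 0 min and again at 10 min.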
# POLK inh = DNA polymerase kappa (human) inhibition; 400,000 tested, 0.53% active; purified Pol kappa, fluorescent DNA synthesis assay, 10 min; Potency, µM (titrated, usually from 107 µM), for inactives: top-dose activity, negative = inhibition, hits mostly inhibitors; also: potency is read from the fitted curve at half-maximal effect; % is scaled to controls: 0 for no effect and ±100 for the full control effect
#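 Inhibition of 10 nM Pol kappa is measured by a fluorescent read-out at 0 and 10 min following addition of 50 nM substrate (final), with a 15-min room-temperature compound preincubation.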
# Pol beta inh = blocks human DNA polymerase beta activity; Potency, µM (highest dose often 114 µM), for the others: at the highest dose activity change, negative = inhibition, usual class: inhibitors; 340,000 tested, 1.3% active; AID 485314; Pol beta primer extension/strand displacement, fluorescence kinetic; P06746; also: potency is read from the fitted curve at half-maximal effect; % is scaled to controls: 0 for no effect and ±100 for the full control effect
#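 Values derive from four-parameter Hill fits of normalized kinetic data: reads at 0 and 10 min following addition of 50 nM substrate to 10 nM Pol beta preincubated 15 min with compound.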
# PI5P4K alpha inh = PI5P4K alpha (human) kinase inhibition | PI5P4Kalpha enzyme, ADP-Glo luminescence, 60 min; hits give low values | max response, % | 330,000 tested, 1.2% active; active = max response of -50% or lower; inconclusive = between -30% and -50%; inactive = -30% or higher; also: value at the top dose of about 77 µM; % is scaled to controls: 0 for no effect and ±100 for the full control effect
# Target sequence (P48426 whole entry, looked up): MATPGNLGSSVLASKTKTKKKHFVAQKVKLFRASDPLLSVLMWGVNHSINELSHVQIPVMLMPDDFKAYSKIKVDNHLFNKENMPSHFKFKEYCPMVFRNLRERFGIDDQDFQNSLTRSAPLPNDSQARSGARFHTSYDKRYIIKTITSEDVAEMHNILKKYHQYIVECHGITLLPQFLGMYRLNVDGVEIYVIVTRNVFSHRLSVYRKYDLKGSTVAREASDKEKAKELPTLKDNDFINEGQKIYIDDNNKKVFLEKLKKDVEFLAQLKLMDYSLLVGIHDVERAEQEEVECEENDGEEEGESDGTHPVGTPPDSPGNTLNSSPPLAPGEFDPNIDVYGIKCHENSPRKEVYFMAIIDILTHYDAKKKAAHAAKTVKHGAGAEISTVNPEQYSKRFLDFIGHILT
#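 Enzyme plus substrate dispensed, test compounds pinned in, then ATP (5 microM final) added. After 60 min at RT, ADP-Glo reagent 1 for 45 min and reagent 2 for 30 min preceded luminescence imaging.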
# * hit, by the source's call; ? = inconclusive; . = not tested or not shown; [ ] = another dose, or the depositor's remark. Unless noted, calls follow the shape of the dose curve; as a rule, active = well fitted inhibition curve with a large enough effect; inconclusive = small, poorly fitted or top-dose-only effect, or another doubt; inactive = no such curve, though single readings can be large or run the other way.
SMILES,PI4K2A inh,POLI inh,POLH inh,POLK inh,Pol beta inh,PI5P4K alpha inh
O=[N+]([O-])c1ccccc1/C=C/CN1CCN(Cc2ccc3c(c2)OCO3)CC1,4,?,-6%,-5%,21%,0
Cc1ccc(SCC(=O)Nc2ccc(S(=O)(=O)Nc3nccs3)cc2)cc1,-4,?,?,-24%,-23%,-19
CCC1C/C(=C\c2cccnc2)C(=O)/C(=C/c2cccnc2)C1 (stereo not drawn),-14,22µM*,11µM*,-6%,0%,3
O=C(CCCN1C(=O)/C(=C\c2ccco2)SC1=S)Nc1ccc2ccccc2c1,20,215%,?,-13%,20µM*,-24
COc1cc(OC)cc(C(=O)N2CCC(c3ccncc3)CC2)c1,-4,1%,-18%,-3%[60.1 µM],1%,.
CSCC[C@@H](N)C(=O)O,.,.,.,5%[19.4 µM],.,.
COc1cc(/C=C/C(=O)O)cc(S(=O)(=O)NC2CCCC2)c1OC,3,9%,-13%,-8%,-1%,1
O=C(Cn1ncc2c3ccccc3n(Cc3cccc(Cl)c3)c2c1=O)NC1CCCCCC1,0,?,?,-15%,13µM*,.
Cc1ccc(C)c(NC(=O)CN(C)C(=O)c2cccc(N3C(=O)CCC3=O)c2)c1,1,27%,-1%,9%,.,1
CC1=C(CCC(=O)O)c2cc3nc(cc4[nH]c(cc5[nH]c(cc1n2)c(C)c5C(C)O)c(C)c4C(C)O)C(C)=C3CCC(=O)O (stereo not drawn),.,.,.,20µM*,.,.
Cc1cccc(Oc2nc3c(c(=O)n(C)c(=O)n3C)n2C)c1C,0,37%,-12%,9%,1%,.
Cc1ccc(C)c(S(=O)(=O)N2CCN(C(=O)/C=C/c3ccco3)CC2)c1,?,28µM*,35µM*,50µM*,.,-61*
COc1ccc(CCn2c(NN)nc3c2c(=O)[nH]c(=O)n3C)cc1,-3,25µM*,89µM*,-19%,8%,?
COc1ccc(NS(=O)(=O)c2ccc3c(c2)CCN3C(=O)CCC(=O)O)cc1Cl,-12,28%,-10%,-7%,31%,.
S=c1[nH]nc(Cc2c[nH]c3ccccc23)o1,0,4%,-6%,-8%,0%,.
C=CC[C@@H](CC(=O)NCCO)C(=O)NC[C@H](OC(=O)[C@@H](CC=C)Cc1ccc(F)cc1)c1ccccc1,-52*,18%,3%,1%,.,6
C=Cc1ccc(COc2ccc3oc(-c4ccccc4)c(C(=O)OCC)c3c2)cc1,1,22%,-9%,9%,0%,.
CC(C)(C)n1ncc2c(=O)n(Cc3cc(F)ccc3Cl)cnc21,.,?,.,-10%,.,.
Cn1c(CCNC(=O)c2ccccc2)nc2ccccc21,-4,23%,-4%,1%[60.1 µM],-2%,.
COC(=O)C1C2C=CC3(CN(c4cccc(Cl)c4)C(=O)C13)O2 (stereo not drawn),-7,16%,-18%,16%,9%,-4
Cc1cccc(C)c1NS(=O)(=O)c1ccc2c(c1)[C@H]1C=CC[C@H]1[C@@H](c1ccc(Cl)cc1)N2,-7,-17%,5%,-12%,?,.
CSc1nc(-c2ccco2)nn1C(=O)c1cccs1,-4,?,-10%,-14%,-24%,-6
ON=Cc1cccn1-c1ccccc1,-2,30%,-7%,-2%,38%,.
O=C(CSc1nc2sccc2c(=O)[nH]1)N1CCN(c2ccccc2)CC1,-5,?,50µM*,?,25µM*,?
COc1ccc(C2C3C=CCCC3(C)C(=O)N2Cc2ccccc2)cc1Cl (stereo not drawn),.,-1%,.,-7%,.,.
SMILES,PI4K2A inh,POLI inh,POLH inh,POLK inh,Pol beta inh,PI5P4K alpha inh
O=c1ccc(N=Nc2ccccc2)ccc1O,-60*,48%,6%,-20%,1%,0
COC(=O)C1=C(C)N(CC2CC2)C(=O)N[C@H]1c1ccccc1,-1,?,5%,-16%,.,-4
CC(C)c1cc(C(C)C)c(S(=O)(=O)N2CCCC(C(=O)NCc3cccs3)C2)c(C(C)C)c1 (stereo not drawn),-2,.,.,.,.,.
CC(C)(C=O)C1=CC(=O)c2ccccc2C1=O,-2,?,?,4%,0%,-52*
CCc1nnc(NC(=O)CSc2ccc(-c3nc4ccccc4[nH]3)cn2)s1,-3,?,?,-32%,35µM*,.
CCC(=O)n1nc(-c2ccco2)nc1SCc1ccccc1,-5,14%,-8%,-4%,22µM*,3
O=C1C[C@@H](c2ccc(O)c(O)c2)Oc2cc(O[C@H]3O[C@@H](CO)[C@H](O)[C@@H](O)[C@@H]3O)cc(O)c21,.,.,.,21µM*,.,.
Nc1ncnc2c1nc(Br)n2C1OC2COP(=O)(O)O[C@@H]2C1O (stereo partly drawn),-8,.,.,1%[60.1 µM],.,.
Cc1c(Br)cc(C(=O)NCc2ccco2)c(C)c1C,-3,?,?,-27%,22µM*,?
CCCCCCCCN1C(=O)[C@@H](CC(=O)N2CCC(c3ccccc3)CC2)C[C@@]2(C(=O)OC)C1=C[C@H](C(C)C)O[C@@H]2C1CC1,-2,.,.,.,.,.
COc1ccccc1N=c1scc(-c2ccc(S(=O)(=O)N3CCCC3)cc2)n1C,-2,-19%,-12%,-29%,-3%,.
O=C(N/N=C/c1ccncc1)c1ccccn1,1,7%,-15%,4%,1%,-2
CN(c1ccc(/C=C/c2ccccc2)cc1)P1(=O)NCCCO1 (stereo not drawn),.,24%,.,-20%,.,.
COc1cc(-c2noc(C)c2C#CCCN2C(=O)c3ccccc3C2=O)cc(OC)c1OC,.,12%,.,5%,.,.
O=C(NCCCN1CCN(c2ccc(F)cc2)CC1)c1ccc2nc(Cc3ccccc3)oc2c1,-6,-1%,-16%,-12%[60.1 µM],3%,.
Cc1ccc(-c2nn3c(C)nnc3s2)cc1NC(=O)c1ccc(-c2ccc(Cl)cc2Cl)o1,5,?,?,?,4µM*,.
CCCc1ccc(C(=O)NNC(=O)c2ccc(Br)cc2)cc1,-16,?,?,-21%,45µM*,-8
COc1cc2ncnc(N3CCN(C(=O)Nc4ccc(Oc5ccccc5)cc4)CC3)c2cc1OC,.,16%,.,-18%,.,.
COc1ccc(N2CSC3=C(C#N)C(c4cccs4)CC(=O)N3C2)cc1 (stereo not drawn),0,4%,1%,-5%,28µM*,.
COc1ccc(C2CC(c3ccccc3)Oc3cc(OC)ccc32)cc1 (stereo not drawn),.,?,.,-10%,.,.

# Screening results (PubChem BioAssay)
